# Test results: PubChem BioAssay (EPA / NIEHS)
# Results filed as inconclusive are left out. Active and inactive are the calls of the source. Rule for the calls: active = hit-call score of the fitted dose curve at least 0.9, where 1 is the maximum; inconclusive = response in the unintended direction; inactive = score below 0.9.
# What was measured:
# [1] = target: human Caspase 4 (CASP4), CASP4 (gene 837) (UniProt P49662); experiment: NVS_ENZ_hCASP4: NovaScreen (NVS) Enzymatic Assay for human Caspase 4 (CASP4) (AID 2283143)
# Sequence of human Caspase 4 (CASP4), CASP4 (gene 837) (P49662 whole entry, looked up): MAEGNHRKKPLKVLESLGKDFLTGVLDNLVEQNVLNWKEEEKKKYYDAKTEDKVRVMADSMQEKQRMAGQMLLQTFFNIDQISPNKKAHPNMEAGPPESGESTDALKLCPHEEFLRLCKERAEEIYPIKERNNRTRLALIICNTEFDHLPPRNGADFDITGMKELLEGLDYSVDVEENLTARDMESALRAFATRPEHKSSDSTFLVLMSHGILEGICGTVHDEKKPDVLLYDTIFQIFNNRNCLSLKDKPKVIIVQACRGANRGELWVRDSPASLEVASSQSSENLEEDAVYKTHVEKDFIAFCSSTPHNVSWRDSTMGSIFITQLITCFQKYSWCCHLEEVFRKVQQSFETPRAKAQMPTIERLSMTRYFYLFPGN
# Procedure, shortened: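 The cell-free assay used E. coli-expressed enzyme with a fluorogenic substrate, read 2 h after dosing. Signal loss was scored versus DMSO. Screening was in duplicate at 25 uM, then singleton concentration-response up to 50 uM.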
# [2] = target: human Dual Specificity Protein Phosphatase 3 (DUSP3), DUSP3 (gene 1845) (UniProt P51452); experiment: NVS_ENZ_hDUSP3: NovaScreen (NVS) Enzymatic Assay for human Dual Specificity Protein Phosphatase 3 (DUSP3) (AID 2283152);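 note: phosphatase activity of recombinant human DUSP3 on a fluorogenic substrate without cells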
# Sequence of human Dual Specificity Protein Phosphatase 3 (DUSP3), DUSP3 (gene 1845) (P51452 whole entry, looked up): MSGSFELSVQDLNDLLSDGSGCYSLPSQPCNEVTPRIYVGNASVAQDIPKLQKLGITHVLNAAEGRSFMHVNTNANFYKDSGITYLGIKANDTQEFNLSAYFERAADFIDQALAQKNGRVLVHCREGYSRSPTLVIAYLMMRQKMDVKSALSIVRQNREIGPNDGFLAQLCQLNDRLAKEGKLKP
# Procedure, shortened: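 Cell-free assay with recombinant human DUSP3 and fluorogenic substrate, read by fluorescence intensity. Primary screen ran duplicate at 25 uM; actives followed up in concentration series; loss of signal versus DMSO scored.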
# [3] = target: human Elastase, ELANE (gene 1991) (UniProt P08246); experiment: NVS_ENZ_hElastase: NovaScreen (NVS) Enzymatic Assay for human Elastase (AID 2283153)
# Sequence of human Elastase, ELANE (gene 1991) (P08246 whole entry, looked up): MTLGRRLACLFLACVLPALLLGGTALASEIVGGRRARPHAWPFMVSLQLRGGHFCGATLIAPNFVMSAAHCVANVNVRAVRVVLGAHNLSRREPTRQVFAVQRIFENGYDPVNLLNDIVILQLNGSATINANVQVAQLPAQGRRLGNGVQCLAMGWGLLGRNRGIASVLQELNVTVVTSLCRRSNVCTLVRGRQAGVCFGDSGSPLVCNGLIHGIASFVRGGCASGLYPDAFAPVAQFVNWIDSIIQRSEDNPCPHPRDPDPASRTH
# Procedure, shortened: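 Cell-free elastase from human neutrophils, 1.5 h after dosing, activity read by absorbance. Primary screen in duplicate at 25 uM; hits (e.g., 30% inhibition) rerun in singleton concentration-response up to 50 uM, fitted versus DMSO.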
# [4] = target: CDK2 (gene 1017) (UniProt P24941); experiment: NVS_ENZ_hCDK2: NovaScreen (NVS) Enzymatic Assay for human Cyclin-Cependent Kinase 2 (CDK2) (AID 2283144)
# Procedure, shortened: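 Cell-free recombinant human CDK2 with fluorescent substrate, product separated by electrophoretic mobility shift; 1 hr read. Primary screen at 25 uM in duplicate, actives retested in concentration-response up to 50 uM; loss of signal versus DMSO.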
# [5] = target: human Casein Kinase 1-delta (CK1D), CSNK1D (gene 1453) (UniProt P48730); experiment: NVS_ENZ_hCK1D: NovaScreen (NVS) Enzymatic Assay for human Casein Kinase 1-delta (CK1D) (AID 2283148)
# Sequence of human Casein Kinase 1-delta (CK1D), CSNK1D (gene 1453) (P48730 whole entry, looked up): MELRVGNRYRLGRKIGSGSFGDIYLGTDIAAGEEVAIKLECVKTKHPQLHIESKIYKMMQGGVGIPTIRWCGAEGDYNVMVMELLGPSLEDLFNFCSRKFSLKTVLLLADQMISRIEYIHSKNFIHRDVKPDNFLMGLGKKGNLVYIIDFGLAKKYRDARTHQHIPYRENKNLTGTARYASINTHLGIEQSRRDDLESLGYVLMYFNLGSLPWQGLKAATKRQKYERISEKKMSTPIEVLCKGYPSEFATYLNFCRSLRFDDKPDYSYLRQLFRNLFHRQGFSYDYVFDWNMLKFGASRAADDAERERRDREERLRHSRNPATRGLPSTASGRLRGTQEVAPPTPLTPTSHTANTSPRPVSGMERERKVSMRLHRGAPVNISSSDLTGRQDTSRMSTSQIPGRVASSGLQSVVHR
# Procedure, shortened: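 Recombinant human CK1-delta, cell-free; fluorescent substrate with electrophoretic mobility-shift separation of product, read 1 h after dosing. Single 25 uM duplicate screen, then concentration-response up to 50 uM; loss of signal vs DMSO.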
# [6] = target: human Epidermal Growth Factor Receptor (EGFR), EGFR (gene 1956) (UniProt P00533); experiment: NVS_ENZ_hEGFR: NovaScreen (NVS) Enzymatic Assay for human Epidermal Growth Factor Receptor (EGFR) (AID 2283151)
# Sequence of human Epidermal Growth Factor Receptor (EGFR), EGFR (gene 1956) (P00533 whole entry, looked up): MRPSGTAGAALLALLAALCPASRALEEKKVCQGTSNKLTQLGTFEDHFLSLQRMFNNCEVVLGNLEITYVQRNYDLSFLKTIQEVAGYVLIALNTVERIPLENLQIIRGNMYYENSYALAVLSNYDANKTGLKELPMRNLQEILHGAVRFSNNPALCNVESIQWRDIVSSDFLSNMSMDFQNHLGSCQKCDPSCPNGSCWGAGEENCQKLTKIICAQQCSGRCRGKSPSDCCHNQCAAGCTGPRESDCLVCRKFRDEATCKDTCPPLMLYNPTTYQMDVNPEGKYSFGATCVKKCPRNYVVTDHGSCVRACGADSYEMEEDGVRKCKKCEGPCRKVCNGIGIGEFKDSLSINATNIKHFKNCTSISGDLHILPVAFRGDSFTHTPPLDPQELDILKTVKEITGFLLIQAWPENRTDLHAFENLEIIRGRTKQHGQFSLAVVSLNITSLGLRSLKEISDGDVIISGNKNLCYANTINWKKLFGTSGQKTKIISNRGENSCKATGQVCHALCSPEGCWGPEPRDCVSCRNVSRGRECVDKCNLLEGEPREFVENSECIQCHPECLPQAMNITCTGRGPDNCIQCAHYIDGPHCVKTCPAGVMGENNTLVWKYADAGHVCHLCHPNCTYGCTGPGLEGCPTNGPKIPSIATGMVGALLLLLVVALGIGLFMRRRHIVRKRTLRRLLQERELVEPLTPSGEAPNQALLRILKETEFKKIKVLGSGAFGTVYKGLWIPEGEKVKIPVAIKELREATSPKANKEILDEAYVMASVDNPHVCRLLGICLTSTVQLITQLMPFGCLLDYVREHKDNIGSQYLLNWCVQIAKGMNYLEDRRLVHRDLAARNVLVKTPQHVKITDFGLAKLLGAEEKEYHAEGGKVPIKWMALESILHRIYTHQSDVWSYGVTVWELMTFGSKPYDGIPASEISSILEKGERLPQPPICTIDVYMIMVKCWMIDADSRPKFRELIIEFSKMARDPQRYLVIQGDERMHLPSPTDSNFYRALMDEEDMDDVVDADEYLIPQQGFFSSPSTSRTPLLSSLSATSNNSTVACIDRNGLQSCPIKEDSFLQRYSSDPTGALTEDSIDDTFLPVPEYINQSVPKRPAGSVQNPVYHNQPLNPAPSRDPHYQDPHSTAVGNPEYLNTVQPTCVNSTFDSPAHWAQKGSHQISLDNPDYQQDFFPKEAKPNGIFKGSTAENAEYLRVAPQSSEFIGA
# Experimental: (§1) NVS_ENZ_hEGFR is a biochemical, single-readout assay that uses extracted gene-proteins in a cell-free assay. Measurements were taken 1 hour after chemical dosing in a 384-well plate.NVS_ENZ_hEGFR is one of one assay component(s) measured or calculated from the NVS_ENZ_hEGFR assay. It is designed to make measurements of enzyme activity, a form of enzyme reporter, as detected with fluorescence intensity signals by Fluorescence and electrophoretic mobility shift technology.Data from the assay component NVS_ENZ_hEGFR was analyzed into 1 assay endpoint. This assay endpoint, NVS_ENZ_hEGFR, was analyzed in the positive analysis fitting direction relative to DMSO as the negative control and baseline of activity. Using a type of enzyme reporter, loss-of-signal activity can be used to understand changes in the enzymatic activity as they relate to the gene EGFR. Furthermore, this assay endpoint can be referred to as a primary readout, because this assay has produced multiple assay endpoints where this one serves a enzymatic activity function. To generalize the intended target to other relatable targets, this assay endpoint is annotated to the kinase intended target family, where the subfamily is receptor tyrosine kinase.
# (§2) Binding assays used specific radioligands (tritiated, iodinated) with non-radioactive competitive displacement ligands in agonist or antagonist protocols (as indicated) and various reference compounds and inhibitors to titrate specific binding to receptors and transporters. Most enzyme assays (CYPs, kinases, phosphatases, proteases, HDACs) used recombinant protein and specific substrates (fluorescence mostly, some colorimetric and radioactive) and inhibitors, followed by a biochemical separation of substrate and product. All assays for the biochemical HTS were initially run in duplicate at a single concentration (10 uM for CYP450 assays and 25 uM for all others). Assay-chemical combinations meeting a pre-defined threshold (e.g., 30% inhibition and other criteria defined below) were then run in singleton concentration-response format with maximum concentration of 20 uM for CYPs and 50 uM for all others. Each assay was run with positive and negative controls, and concurrent controls on every plate. The follow-up (secondary) screen tested active chemical-pairs in concentration series, as well as a few additional assays not tested in the primary screen, some selected negative inactives, and several cases re-run in the concentration series for confirmatory purposes.
# [7] = target: human Ephrin type-A Receptor 2 (EphA2), EPHA2 (gene 1969) (UniProt P29317); experiment: NVS_ENZ_hEphA2: NovaScreen (NVS) Enzymatic Assay for human Ephrin type-A Receptor 2 (EphA2) (AID 2283155)
# Sequence of human Ephrin type-A Receptor 2 (EphA2), EPHA2 (gene 1969) (P29317 whole entry, looked up): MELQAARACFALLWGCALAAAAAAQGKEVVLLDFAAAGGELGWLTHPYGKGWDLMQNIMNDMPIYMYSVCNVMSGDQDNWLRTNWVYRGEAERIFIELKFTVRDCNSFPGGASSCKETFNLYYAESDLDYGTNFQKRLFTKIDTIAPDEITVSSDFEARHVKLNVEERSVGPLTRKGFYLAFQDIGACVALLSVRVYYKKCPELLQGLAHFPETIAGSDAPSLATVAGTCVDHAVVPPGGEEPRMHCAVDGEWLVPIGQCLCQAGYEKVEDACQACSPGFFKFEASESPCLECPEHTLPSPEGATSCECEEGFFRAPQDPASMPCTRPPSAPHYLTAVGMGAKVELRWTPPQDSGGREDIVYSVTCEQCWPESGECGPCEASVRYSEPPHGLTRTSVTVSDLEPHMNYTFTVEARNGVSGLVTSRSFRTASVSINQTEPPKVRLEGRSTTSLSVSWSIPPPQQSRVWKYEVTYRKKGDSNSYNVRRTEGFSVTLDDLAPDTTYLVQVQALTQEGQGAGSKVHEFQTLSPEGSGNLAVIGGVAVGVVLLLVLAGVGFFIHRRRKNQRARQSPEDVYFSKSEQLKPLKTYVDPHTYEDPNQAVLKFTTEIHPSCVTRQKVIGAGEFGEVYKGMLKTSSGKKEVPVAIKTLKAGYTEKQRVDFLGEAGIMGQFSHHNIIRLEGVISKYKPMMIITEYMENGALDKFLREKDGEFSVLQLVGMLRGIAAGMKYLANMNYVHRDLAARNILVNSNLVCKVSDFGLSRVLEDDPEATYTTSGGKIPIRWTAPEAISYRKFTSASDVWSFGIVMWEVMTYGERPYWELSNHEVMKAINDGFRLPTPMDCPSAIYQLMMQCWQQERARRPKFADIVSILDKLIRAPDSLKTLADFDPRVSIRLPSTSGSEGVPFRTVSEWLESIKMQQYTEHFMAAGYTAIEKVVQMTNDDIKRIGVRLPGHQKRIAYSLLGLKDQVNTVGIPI
# Experimental: as §1, with “NVS_ENZ_hEphA2” for “NVS_ENZ_hEGFR”, “plate.NVS_ENZ_hEphA2” for “plate.NVS_ENZ_hEGFR”, “NVS_ENZ_hEphA2,” for “NVS_ENZ_hEGFR,”, “EPHA2.” for “EGFR.”
# as §2
# [8] = target: human Esterase Plasma (ES), BCHE (gene 590) (UniProt P06276); experiment: NVS_ENZ_hES: NovaScreen (NVS) Enzymatic Assay for human Esterase Plasma (ES) (AID 2283157)
# Sequence of human Esterase Plasma (ES), BCHE (gene 590) (P06276 whole entry, looked up): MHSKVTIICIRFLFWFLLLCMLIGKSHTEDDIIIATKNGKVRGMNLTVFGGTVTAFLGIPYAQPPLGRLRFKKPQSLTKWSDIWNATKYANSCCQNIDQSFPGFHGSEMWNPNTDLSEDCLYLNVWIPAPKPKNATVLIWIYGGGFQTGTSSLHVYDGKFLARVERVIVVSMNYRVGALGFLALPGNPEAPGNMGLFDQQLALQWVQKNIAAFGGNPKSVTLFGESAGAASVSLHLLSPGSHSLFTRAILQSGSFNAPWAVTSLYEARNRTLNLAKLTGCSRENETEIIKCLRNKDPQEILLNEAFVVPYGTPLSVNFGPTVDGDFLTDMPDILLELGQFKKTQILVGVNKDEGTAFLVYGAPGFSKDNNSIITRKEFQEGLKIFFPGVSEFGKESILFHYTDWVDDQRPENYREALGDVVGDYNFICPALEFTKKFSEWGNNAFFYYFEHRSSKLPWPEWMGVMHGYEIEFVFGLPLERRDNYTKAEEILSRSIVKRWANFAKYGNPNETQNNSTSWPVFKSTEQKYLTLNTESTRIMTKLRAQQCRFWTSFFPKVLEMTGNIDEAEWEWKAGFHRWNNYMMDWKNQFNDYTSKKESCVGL
# Procedure, shortened: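 Cell-free enzyme assay using esterase extracted from human plasma; colorimetric absorbance read 0.25 hour after dosing. Single-concentration duplicate screen at 25 uM, then concentration-response up to 50 uM; loss of signal scored against DMSO baseline.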
# [9] = target: human Caspase 8 (CASP8), CASP8 (gene 841) (UniProt Q14790); experiment: NVS_ENZ_hCASP8: NovaScreen (NVS) Enzymatic Assay for human Caspase 8 (CASP8) (AID 2283146)
# Sequence of human Caspase 8 (CASP8), CASP8 (gene 841) (Q14790 whole entry, looked up): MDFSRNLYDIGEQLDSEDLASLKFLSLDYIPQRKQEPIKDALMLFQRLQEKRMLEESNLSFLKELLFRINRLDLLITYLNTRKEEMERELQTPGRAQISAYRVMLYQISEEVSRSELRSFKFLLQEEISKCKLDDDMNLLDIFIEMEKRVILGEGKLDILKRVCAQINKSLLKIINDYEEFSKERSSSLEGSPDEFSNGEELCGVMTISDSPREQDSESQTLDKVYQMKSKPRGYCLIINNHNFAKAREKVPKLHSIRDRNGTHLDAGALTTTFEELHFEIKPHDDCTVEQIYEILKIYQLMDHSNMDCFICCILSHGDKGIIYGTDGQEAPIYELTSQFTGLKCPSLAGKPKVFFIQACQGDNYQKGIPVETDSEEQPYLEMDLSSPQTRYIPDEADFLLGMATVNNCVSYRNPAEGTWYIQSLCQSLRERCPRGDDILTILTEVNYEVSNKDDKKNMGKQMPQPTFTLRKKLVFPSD
# Experimental: NVS_ENZ_hCASP8 is a biochemical, single-readout assay that uses extracted gene-proteins from E. coli in a cell-free assay. Measurements were taken 1 hour after chemical dosing in a 96-well plate.NVS_ENZ_hCASP8 is one of one assay component(s) measured or calculated from the NVS_ENZ_hCASP8 assay. It is designed to make measurements of enzyme activity, a form of enzyme reporter, as detected with fluorescence intensity signals by Fluorescence technology.Data from the assay component NVS_ENZ_hCASP8 was analyzed into 1 assay endpoint. This assay endpoint, NVS_ENZ_hCASP8, was analyzed in the positive analysis fitting direction relative to DMSO as the negative control and baseline of activity. Using a type of enzyme reporter, loss-of-signal activity can be used to understand changes in the enzymatic activity as they relate to the gene CASP8. Furthermore, this assay endpoint can be referred to as a primary readout, because this assay has produced multiple assay endpoints where this one serves a enzymatic activity function. To generalize the intended target to other relatable targets, this assay endpoint is annotated to the protease intended target family, where the subfamily is cysteine protease.
# as §2, with “Assay-chemical combinations meeting a pre-defined threshold (e.g., 30% inhibition and other criteria defined below) were then run in singleton concentration-response format with maximum concentration of 20 uM for CYPs and 50 uM for all others.” left out
# [10] = target: human Colony Stimulating Factor 1 Receptor (CSF1R), CSF1R (gene 1436) (UniProt P07333); experiment: NVS_ENZ_hCSF1R: NovaScreen (NVS) Enzymatic Assay for human Colony Stimulating Factor 1 Receptor (CSF1R) (AID 2283150)
# Procedure, shortened: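 Cell-free recombinant human CSF1R kinase with fluorescent substrate, product separated by electrophoretic mobility shift; read 1 h after dosing. Primary screen at 25 uM in duplicate, actives then in concentration-response up to 50 uM, relative to DMSO.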
compound,measurement,setting,value
Cc1ccc(N=C=O)cc1N=C=O,AC50,[1],13.7 µM (active)
same,AC50,[2],12.6 µM (active)
same,AC50,[3],8.38 µM (active)
CCNS(=O)(=O)C(F)(F)C(F)(F)C(F)(F)C(F)(F)C(F)(F)C(F)(F)C(F)(F)C(F)(F)F,outcome,[4],inactive
same,outcome,[5],inactive
same,outcome,[6],inactive
same,outcome,[2],inactive
same,outcome,[7],inactive
Oc1ccc2ccc3cccc4ccc1c2c34,AC50,[1],5.26 µM (active)
same,AC50,[3],4.52 µM (active)
C1=Cc2cccc3cccc1c23,outcome,[2],inactive
same,outcome,[8],inactive
CNC(=O)Oc1cccc2c1OC(C)(C)C2,AC50,[8],27.3 µM (active)
COC(=O)c1ccccc1N,AC50,[9],11.1 µM (active)
ClCCOCCCl,outcome,[6],inactive
O=[N+]([O-])c1ccc(Oc2ccc(Cl)cc2Cl)cc1,outcome,[3],inactive
Nc1ccc([N+](=O)[O-])cc1,outcome,[9],inactive
same,outcome,[10],inactive
CCCCCOC(=O)c1ccccc1C(=O)OCCCCC,outcome,[3],inactive
O=[N+]([O-])C(Br)(CO)CO,AC50,[8],32.1 µM (active)
CCCCCCCCn1sccc1=O,AC50,[2],26 µM (active)
CN(C)C(=O)Nc1ccc(Cl)cc1,outcome,[7],inactive
same,outcome,[8],inactive
O=C(Nc1ccccc1)c1ccccc1I,outcome,[8],inactive
C[C@]12C=CC3=C4CCC(=O)C=C4CC[C@H]3[C@@H]1CC[C@@H]2O,outcome,[10],inactive
c1ccc(NNc2ccccc2)cc1,outcome,[1],inactive
same,AC50,[8],31.6 µM (active)
Cc1cccc(N)c1N,outcome,[1],inactive
same,AC50,[2],25 µM (active)
same,AC50,[8],23.1 µM (active)
Nc1ccc(N=Nc2ccccc2)cc1,outcome,[1],inactive
same,outcome,[9],inactive
CN(C)[C@@H]1C(=O)C(C(N)=O)=C(O)[C@@]2(O)C(=O)C3=C(O)c4c(O)cccc4[C@@](C)(O)[C@H]3C[C@@H]12,AC50,[2],7.39 µM (active)
same,AC50,[3],18.5 µM (active)
same,outcome,[8],inactive
CC(C)(C)C(O)(CCc1ccc(Cl)cc1)Cn1cncn1 (stereo not drawn),outcome,[6],inactive
same,AC50,[8],22.7 µM (active)
CCCCC(CC)COC(=O)c1ccc(C(=O)OCC(CC)CCCC)c(C(=O)OCC(CC)CCCC)c1 (stereo not drawn),outcome,[6],inactive
CCC[CH2][Sn]([Cl])([CH2]CCC)[CH2]CCC,AC50,[2],6.34 µM (active)
O=C(N[C@H](c1ccccc1)[C@@H]1CN2CCC1CC2)c1c(Cl)ccc(C(F)(F)F)c1Cl,AC50,[8],19.8 µM (active)
COP(=S)(OC)SCN1C(=O)c2ccccc2C1=O,outcome,[2],inactive
Nc1ccc(Cl)cc1N,AC50,[2],6.31 µM (active)
same,outcome,[3],inactive
same,outcome,[8],inactive
CCCCCCCCOC(=O)c1ccc(C(=O)OCCCCCCCC)c(C(=O)OCCCCCCCC)c1,AC50,[3],37.9 µM (active)
same,outcome,[7],inactive
COc1cc(C=O)cc2c1[C@H](COC(N)=O)[C@]1(OC(C)=O)ON2C[C@H]2[C@@H]1N2C(C)=O,outcome,[4],inactive
same,outcome,[10],inactive
same,AC50,[3],5.75 µM (active)
CCCCCCCCCCCCCN1CC(C)OC(C)C1 (stereo not drawn),outcome,[3],inactive
same,outcome,[7],inactive
same,outcome,[8],inactive
CCOC(=O)[C@]1(c2ccccc2)Oc2ccccc2[C@@H]1N,AC50,[8],16.7 µM (active)
Oc1ccccc1Cl,outcome,[7],inactive
[Cl-].[Cl-].[Hg+2],AC50,[8],20.9 µM (active)
Clc1ccc(Cl)c(Cl)c1,outcome,[9],inactive
CCOc1cccc(C2(N3CCN(c4ccccc4)CC3)CCC(C)CC2)c1 (stereo not drawn),outcome,[8],inactive
CCN(CC)N=O,outcome,[5],inactive
same,outcome,[10],inactive
same,outcome,[6],inactive
same,outcome,[7],inactive
CC(C)(O)c1cnn2c(-c3ccc(F)c(-c4c(F)cccc4C#N)c3)cnc2n1,outcome,[5],inactive
same,AC50,[2],40.8 µM (active)
